Source: PubChem BioAssay (NCI)
This is part of a sample that, as a whole, favours compounds with a hit. Of some 79,000 tested, about 15% had one in any assay. Activity calls are given as the source filed them. Rule as the data show it: active = growth inhibition above about 70%; inactive = the rest.

Assay: NCI Yeast Anticancer Drug Screen. Data for the mec2-1 strain (AID 157)
Conditions: S. cerevisiae mec2-1 strain, at 50.0 µM, hits give high values
Description: Growth inhibition of yeast strains with defined genetic alterations is measured as a screen for potential anti-cancer activity. Selected strains with alterations in DNA damage repair or cell cycle control were exposed to compounds and growth inhibition was measured relative to vehicle treated controls. The strain used in this assay is mec2-1
In the case of `CCN(CC)CCN(C)CC(=O)Nc1ccccc1C`, the growth inhibition is reported as 6.3% (inactive).
With `CC(=O)C1=C(C)N2C(=NC3=C(CCc4ccccc43)C2c2cccc(Br)c2)S1` (stereo not given) the growth inhibition was -27.4% (inactive).
With `N#CCC(=O)OCCCCOC(=O)CC#N` the growth inhibition was -22.3% (inactive).
With `CCCCCCCCCCCCOc1ccccc1C=O` the growth inhibition was -29.8% (inactive).
In the case of `COc1ccc(/C=c2\[nH]c3nc(=O)c(N4CCOCC4)c(N)n3c2=O)cc1`, the growth inhibition is reported as -19.4% (inactive).
With `CCOC(=O)C(CNc1ccccc1)C(=O)OCC` the growth inhibition was -3.05% (inactive).
For `Cc1nc2c(Cl)cc(Cl)c(Cl)c2s1`, the growth inhibition was 5.15% (inactive).
In the case of `N#Cc1c(N)oc(-c2cccc([N+](=O)[O-])c2)c1C#N`, the growth inhibition is reported as 28.9% (inactive).
For `S=C1SCN(Cc2ccccc2)CN1Cc1ccccc1`, the growth inhibition was -26.1% (inactive).
For `O=c1oc(-c2ccc(Cl)cc2)nc2cc(Cl)ccc12`, the growth inhibition was -14.7% (inactive).
In the case of `Cc1ccccc1Nc1n[nH]c(=S)s1`, the growth inhibition is reported as 17.8% (inactive).
For `COc1c(OC)c(OC)c2c(c1OC)c(=O)c1ccccc1n2C`, the growth inhibition was 22.9% (inactive).
For `C=C(CCC(C(=O)O)C1CCC2(C)C3=C(CCC12C)C1(C)CCC(O)C(C)(C)C1CC3)C(C)C` (stereo not given), the growth inhibition was -29.5% (inactive).
In the case of `O=C1NC(N/N=C\c2ccccc2)=N/C1=C/c1ccc(Cl)cc1`, the growth inhibition is reported as 0.75% (inactive).
With `O=C(CN1CCOCC1)Nc1cccc(C(F)(F)F)c1` the growth inhibition was -31.4% (inactive).
For `Nc1n[nH]c(=S)n1-c1ccc(Cl)cc1`, the growth inhibition was -29.6% (inactive).
In the case of `Cc1ccc2c(sc(-c3ccc4c(c3)sc(-c3ccc5c(c3)sc(-c3ccc(N(C)C)cc3)[n+]5C)[n+]4C)[n+]2C)c1S(=O)(=O)O` (tested in a mixture with another compound), the growth inhibition is reported as 22.3% (inactive).
In the case of `COc1cc([C@H]2OC[C@@H]3C(c4cc(OC)c5c(c4)OCO5)OC[C@H]23)cc(OC)c1OC` (stereo not given in full), the growth inhibition is reported as -34.6% (inactive).
With `CCCN1CCc2cc(OC)c(OC)cc2C1Cc1ccc(OC)c(OC)c1` (stereo not given) the growth inhibition was -0.2% (inactive).
In the case of `O=C(/C=N/O)Nc1cc(Cl)ccc1Cl`, the growth inhibition is reported as 15.4% (inactive).
In the case of `COc1cc(C(=O)N/N=C/c2ccc(N(C)C)cc2)cc(OC)c1OC`, the growth inhibition is reported as -45.2% (inactive).
In the case of `O=C(O)c1ccc(NCn2c(=S)[nH]c3ccccc32)cc1O`, the growth inhibition is reported as -42.5% (inactive).
For `COc1ccc(NC(=S)N(C)C)cc1`, the growth inhibition was -11% (inactive).
For `CCC1OC2(C)CC(C#N)(C#N)C1(C#N)C(=N)O2` (stereo not given), the growth inhibition was -3.9% (inactive).
In the case of `CC1=NN(c2ccccc2)C(=O)C1C(=O)c1ccccc1` (stereo not given), the growth inhibition is reported as -3.65% (inactive).
With `CC1(C)C2CCC1(CS(=O)(=O)O)C(=O)C2` (stereo not given) the growth inhibition was -6.6% (inactive).
With `CC1CCN(c2ccc([N+](=O)[O-])cc2)CC1` the growth inhibition was -29.9% (inactive).
With `C=C1C(=O)OC2/C=C(\CO)CC/C=C(\CO)CC(OC(=O)C(C)C)C12` (stereo not given) the growth inhibition was -13.4% (inactive).
For `COc1ccc(/C=N/N2C(=O)c3ccccc3C2=O)cc1OC`, the growth inhibition was 1.2% (inactive).
In the case of `O=Cc1ccc2c(c1Cl)C(=O)c1ccccc1C2=O`, the growth inhibition is reported as 43.2% (inactive).
In the case of `COC(=O)C(Cc1nc2ccccc2[nH]c1=O)C(=O)C(=O)Nc1cc(C(F)(F)F)ccc1Cl` (stereo not given), the growth inhibition is reported as -18.5% (inactive).
In the case of `C#Cc1c(-c2c[nH]c3ccccc23)ccc[n+]1C`, the growth inhibition is reported as -36.1% (inactive).
With `O=C1c2ccccc2C(=O)c2c1cccc2N1C(=O)C=CC1=O` the growth inhibition was 37.9% (inactive).
With `COc1cc(/C=N\NC(=O)OC(C)(C)C)cc(OC)c1OC` the growth inhibition was -17.4% (inactive).
With `O=C1C=CC=C/C1=C1\N=C(c2ccccc2OCC(=O)c2ccc(Br)cc2)SS1` the growth inhibition was 18.1% (inactive).
In the case of `c1ccc(-c2nc3ccc4ccccc4c3nc2-c2ccccc2)cc1`, the growth inhibition is reported as -35.2% (inactive).
With `COc1ccc2nc(N/N=C/c3ccc(C)s3)cc(C)c2c1` the growth inhibition was -1.75% (inactive).
With `ClCCCC1(CCCCl)OCCO1` the growth inhibition was -25.1% (inactive).
For `CCOC(=O)C(C#N)N=Nc1ccccc1` (stereo not given), the growth inhibition was -7% (inactive).
For `CNc1nc2c(C)ccc3[nH]c(N(C)C)nc3c-2n1`, the growth inhibition was -32.8% (inactive).
